Data: PubChem BioAssay AID602296 (Broad Institute, 2012)
The whole screen tested about 2,000 compounds, of which about 190 (9.5%) were called active. Not shown: some 14% with an inconclusive outcome.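 Rule for the calls: active = fitted activation curve crossing 40% at a concentration no higher than the sample's top valid tested dose; inconclusive = flat fitted curve at 30% to 70% activation, or poor curve fit; inactive = signal decrease, flat curve within 30%, or the rest.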 These entries were drawn from the full list.

Assay: HSF-1 reporter activators over prolonged exposure, confirmation, cell-based, mouse, luciferase, cherry-pick, dose (AID 602296);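 note: test compounds applied by themselves with no MG132 co-treatment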
Conditions: NIH3T3-HGL HSF-1 response element luciferase, 48 h; series mostly up to 26 µM; activation: at the top concentration

activation, inactive:
CC12CCC(=O)N1C(C(=O)Nc1cccc3ccccc13)CS2 (stereo unspecified) -1.65%
COc1ccc(CNCC(O)COc2ccc(C(C)(C)c3ccccc3)cc2)cc1 (stereo unspecified) -44.6%
COc1ccc(Cl)cc1NC(=O)CCc1nc(-c2ccccc2F)no1 -32.6%
Cc1ccc(-c2ccc(=O)[nH]n2)cc1 6.96%
c1ccc(Cn2nnnc2C(c2cccs2)N2CCc3ccccc3C2)cc1 (stereo unspecified) -61.7%
COc1ccc(N/C=C(\C=C\C#N)S(=O)(=O)c2ccccc2)cc1 2.06%
Cc1cccc(NC(=S)N(CCN(C)C)C(C)c2cccnc2)c1 (stereo unspecified) -1.67%
COCCOC(=O)C1=C(C)NC(C)=C(C(=O)OCCOC)C1/C=C/c1ccccc1OC -6.58%
COc1ccc(C(=O)COC(=O)c2cccnc2SC)cc1 -0.632%
CCOc1ccc(S(=O)(=O)NNC(=S)Nc2ccc(Br)cc2)cc1 0.555%
CCOC(=O)c1c(NC(C)=O)sc2c1CCC(C=NCCCN(CC)CC)=C2Sc1ccccc1 13%
O=C(c1ccc(Br)cc1)N1CCCC(c2nc(-c3cccs3)no2)C1 (stereo unspecified) -37.2%
Cc1[nH]c2ccccc2c1CN1CCN(c2ccccn2)CC1 -15.3%
CCOc1ccc(NC(=O)C2CC(=O)N3CCCN=C3S2)cc1 (stereo unspecified) -13.2%
CCOC(=O)c1nnc(-c2ccccc2)nc1Sc1ccccc1Cl -101%
CCC(NC(=O)/C(=C\c1ccc2c(c1)OCO2)NC(C)=O)C(=O)O (stereo unspecified) -1.08%
Cc1cc(NC(=O)CSc2nc3c(cc2C#N)CCC3)no1 -57.8%
Cc1nonc1C1CCCN1Cc1cn[nH]c1-c1ccc(-c2ccccc2)cc1 (stereo unspecified) -16.4%
Cc1ccc2c(CN3CCN(S(=O)(=O)/C=C/c4ccccc4)CC3)cc(=O)oc2c1 -1.07%
O=C1C2CCCCC2C(=O)N1Cc1ccccc1 (stereo unspecified) -6.54%
CC(C)C(C)N(Cc1ccc(C(=O)O)cc1)C(=O)c1ccc2ccccc2n1 (stereo unspecified) -7.06%
O=C(Nc1ccn(Cc2ccccc2F)n1)c1ccc(COc2ccc(Cl)cc2Cl)o1 -41.2%
Cn1c(CN2CCN(c3ccc(Cl)cc3)CC2)nc2ccccc21 7.35%
Brc1ccc(CSc2nnc(-c3ccccn3)n2Cc2ccco2)cc1 -64.8%
CSc1nc(S(=O)(=O)c2ccc(C)cc2)c(Cl)s1 4.27%
COc1ccc(CCNCc2cc(C)n(-c3ccc(OC)cc3)c2C)cc1 -9.47%
Cc1cc(C(=O)N/N=C/c2ccc([N+](=O)[O-])s2)c2ccccc2n1 -39.8%
Clc1ccc(-n2cc(COCc3ccccc3)nn2)cc1 -82.4%
COc1ccc(Cl)cc1N(CC(=O)Nc1ccccc1SC)S(C)(=O)=O 5.09%
COc1ccc(OC)c(S(=O)(=O)Nc2ccccc2O)c1 -3.47%
CCOC(=O)/C=C/C(=O)OCC(=O)NC(c1ccccc1)c1ccccc1 -43.9%
